From PubChem BioAssay AID2314 (National Center for Advancing Translational Sciences (NCATS), 2010)
About 37,000 (12%) of roughly 300,000 compounds were called active. No stated cut-off is given here; in the data, active means max response mostly above about 13% (no sharp cut-off); inactive means mostly below about 14%. The entries come from a sample that favours actives as a whole.

assay: Cycloheximide Counterscreen for Small Molecule Inhibitors of Shiga Toxin; conditions: cell reporter, cycloheximide protein synthesis inhibition counterscreen; active compounds read high; further: read at 38.3 µM for the half of the compounds with a filed dose; 0% is about no effect

Structure (SMILES)	max response
O=C(CCc1ccccc1)NNC(=O)COc1ccc(Cl)cc1	0.663% (inactive)
O=C(O)CCS(=O)(=O)c1ccc(-c2ccccc2)cc1	-1.33% (inactive)
CC(=O)c1ccc(NC(=O)CCc2nnc3ccc(NCc4ccco4)nn23)cc1	40.6% (active)
Cn1c(=O)c2ccccc2n(CC(=O)Nc2ccc3c(c2)OCCO3)c1=O	-8.73% (inactive)
COc1ccc(C2NC(=S)NC3=C2CCc2ccccc23)cc1OC (configuration not stated)	6.79% (inactive)
O=C(OCc1nnc(-c2ccccc2)o1)c1ccc2c(c1)C(=O)N(CCc1ccccc1)C2=O	-1.64% (inactive)
Cn1c(CNc2nc(-c3ccccc3)cs2)nnc1SCC(=O)c1ccccc1	-2.68% (inactive)
Cc1ccsc1/C=N/Nc1ccc(Cl)nn1	14% (active)
Cc1ccc(NC(=O)C2CCCN2S(=O)(=O)c2cccc3cccnc23)c(C)c1 (configuration not stated)	-1.86% (inactive)
CCc1nc2sc(C(=O)O)c(N)c2c2c1CCCC2	-1.77% (inactive)
c1ccc(-c2csc(N3CCc4ccccc4C3)n2)cc1	36.5% (active)
Cc1cccc(CSc2nc3c(c(=O)n2C)SCC3)c1	8.73% (inactive)
CCn1c(SCC(=O)Nc2nccs2)nnc1-c1ccco1	-4.57% (inactive)
O=C1CCC(C(=O)N2CCC(O)(c3ccccc3)CC2)CN1CCc1ccccc1 (configuration not stated)	-0.943% (inactive)
CCn1c(SCC(=O)Nc2ccc(Br)cc2)nc2sc3c(c2c1=O)CCN(C)C3	9.46% (inactive)
CCn1c(Cc2ccc(OC)cc2)nnc1SCC(=O)Nc1ccc(N2CCOCC2)cc1	-3.63% (inactive)
Oc1ccccc1CN1CCN(C(c2ccccc2)c2ccccc2)CC1	2.23% (inactive)
Cc1ccc(N2C(=O)C3C(c4ccccc4)(C2=O)C3(c2ccccc2)c2ccccc2)cc1 (configuration not stated)	-4.14% (inactive)
CCOc1cc(NC(=O)CCl)c(OCC)cc1NC(C)=O	-3.13% (inactive)

Structure (SMILES)	max response
Cc1ccn(CCC(=O)N2c3ccccc3CC2C)n1 (configuration not stated)	-3.05% (inactive)
COc1ccc(/C=C2\SC(=S)N(CCC(=O)Nc3cccc(C(=O)O)c3)C2=O)cc1OC	1.51% (inactive)
COCC(C)NC(=O)c1ccc(-n2nc(C(F)(F)F)cc2-c2cccs2)cc1 (configuration not stated)	1.01% (inactive)
Cc1cc(NC(=O)COC(=O)c2ccc(F)c(S(=O)(=O)N3CCOCC3)c2)no1	-2.52% (inactive)
CCOc1ccc(S(=O)(=O)N2CCN=C2Cc2ccccc2)cc1C	-7.25% (inactive)
FC(F)(F)c1cnc(Oc2ccccc2-c2nnc(-c3ccc(Cl)cc3)o2)c(Cl)c1	13.8% (active)
Cc1nn(-c2ccc([N+](=O)[O-])cc2)c(N)c1-c1ccccc1	38.2% (active)
O=C(NC1CCCC1)C(NS(=O)(=O)c1ccc(Br)s1)c1ccccc1 (configuration not stated)	7.24% (inactive)
COCCCNC(=S)N1CCCC(c2nc3cc(C)c(C)cc3[nH]2)C1 (configuration not stated)	13.5% (inactive)
Cc1noc(C)c1CCC(=O)O	-2.43% (inactive)
Cc1cccc(S(=O)(=O)CC(=O)Nc2nc(-c3ccccc3)cs2)c1	-5.29% (inactive)
CCn1c(CSCc2c(Cl)cccc2Cl)n[nH]c1=S	7.21% (inactive)
C/C(=N\NC(=S)Nc1ccc(C)cc1)c1cc2ccccc2o1	20.6% (active)
CCCCCc1c(C)nc(N2CCN(Cc3ccc4c(c3)OCO4)CC2)[nH]c1=O	-0.993% (inactive)
O=c1c(-c2cccc(Cl)c2)c[nH]n1-c1ccccc1	69.9% (active)
CCOC(=O)C1C(c2ccc(OC)c(OC)c2)c2c([nH][nH]c2=O)CC1(C)O (configuration not stated)	-1.55% (inactive)
C/C(=C\c1ccccc1)C1NC(=O)c2c(sc3c2CCCC3)N1 (configuration not stated)	36.6% (active)
COc1ccc(/C=C/C2=CC(C)(C)NC(=S)N2)c(OC)c1	5.95% (inactive)
Cc1ccc(S(=O)(=O)NCCC(=O)Nc2cccc(S(N)(=O)=O)c2)cc1C	-4.85% (inactive)

Structure (SMILES)	max response
CCC(=O)Nc1ccc(Nc2nc(Cl)nc(Nc3ccc(NC(=O)CC)cc3)n2)cc1	-3.17% (inactive)
CC(Oc1ccccc1)C(=O)Nc1c2c(nn1-c1ccccc1)CS(=O)C2 (configuration not stated)	-2.14% (inactive)
CCn1cc(/C=C(\NC(=O)c2cc(OC)c(OC)c(OC)c2)C(=O)N2CCN(C)CC2)c2ccccc21	-3.51% (inactive)
COc1ccc(NS(=O)(=O)c2cccc3nsnc23)cc1Cl	-2.31% (inactive)
Cc1ccccc1NCC(=O)N/N=C\c1ccc([N+](=O)[O-])s1	25.2% (inactive)
Cc1cccc(N(C(=O)c2sc(C)nc2C)C(C(=O)NCC2CCCO2)c2ccccc2)c1 (configuration not stated)	-2.65% (inactive)
CC(=O)c1ccc(NC(=O)Nc2ccc([N+](=O)[O-])cc2C)cc1	-0.717% (inactive)
Cc1ccsc1/C=N/n1c(=S)[nH]nc(C)c1=O	-1.56% (inactive)
COc1ccccc1/C=N\Nc1cc(C)nc(-n2nc(C)cc2C)n1	-2.45% (inactive)
CCCCSc1nnc(-c2ccc(C)cc2)o1	40.6% (active)
Cc1ccc(N2C(=O)CN=C2Nc2nc(C)cc(C)n2)cc1	-2.81% (inactive)
Cc1nnc(C)c2c(C)n(N)c(C)c12	-2.66% (inactive)
O=C(NC1Cc2ccccc2C1)c1cc(COc2cccc(C(F)(F)F)c2)on1	-3.57% (inactive)
CCN(CC)C(=O)C(=O)c1cn(CC(=O)NCc2ccc3c(c2)OCO3)c2ccccc12	-2.04% (inactive)
O=C(Cn1ncc2c3ccccc3n(Cc3ccccc3)c2c1=O)NCc1ccccn1	-1.24% (inactive)
CSc1ncccc1C(=O)Nc1ccc(C)cn1	9.66% (active)
Cc1cc(N/N=C/c2ccccc2F)c2ccccc2n1	-1.58% (inactive)
CCC(CC)c1nnc(NC(=O)C2CCN(C(=O)c3ccco3)CC2)s1	-2.36% (inactive)
CCCOc1ccc(Cc2c(O)nc(SC)[nH]c2=O)cc1C	1.31% (inactive)
